# Measurements reported in PubChem BioAssay (Tox21).
# Results filed as inconclusive are left out. Entries that show only a call come without a potency. Active and inactive are the calls of the source. The call rests on the fitted dose curve; in most records, active means well fitted cell-killing curve with a large enough effect in the repeat runs; inconclusive means weak or mixed curves; inactive means flat fitted curve, though single readings scatter.
# Assay: qHTS assay to identify small molecule antagonists of the estrogen related receptor (ERR) signaling pathway from Tox21 library - cell viability counter screen (AID 1224834); further: nearly all actives have a fitted effect of over 30% in size
# Details: ERR reporter cells viability, CellTiter-Fluor, 17.5 h; series mostly up to 92.4 µM
# From the text: National Center for Advancing Translational Sciences [NCATS]
# NIH Chemical Genomics Center [NCGC]
# U.S. Environmental Protection Agency [EPA]
# National Institutes of Environmental Health Sciences [NIEHS]
# National Toxicology Program [NTP]
# U.S. Food and Drug Administration [FDA]
# Estrogen related receptors (ERRs), the first orphan nuclear receptors discovered, play an important role in the control of cellular energy metabolism. ERRs are required for high-energy production in response to the environmental challenges. ERR-alpha was also identified as an adverse marker for breast cancer progression; ERR-alpha-positive tumors have a poor prognosis. To screen and to identify environmental compounds that perturb the ERR signaling pathways could provide valuable information for potential therapeutic or preventive measures in the treatment of metabolic disease. To differentiate true ERR antagonists or agonist from cytotoxic substances, the assay is multiplexed with cell viability assay.
# Tox21 Assay Protocol Summary:
# The ERR cells were dispensed at 2,000 cells/5 ul/well in 1536-well white plates using a Multidrop dispenser. After the assay plates were incubated at a 37 C/5% CO2 incubator for 6 hours, 23 nL of compounds dissolved in DMSO, positive and negative controls or DMSO only was transferred to the assay plate by a pin tool. The plates were incubated at 37 C for 17.5 hours. 1 ul/well of CellTiter-Fluor reagent was added into the assay plates using a Flying Reagent Dispenser. After 30-minute incubation at 37 C/5% CO2, the fluorescence intensity in the plates was measured using a ViewLux plate reader.
# Potency means the concentration at half of the fitted maximal effect.
row,Structure (SMILES),Potency
1,C=CC(C)(CCC=C(C)C)OC(=O)c1ccccc1 (stereo not given),inactive
2,CC(C)(C)c1ccc(OCC2CO2)cc1 (stereo not given),inactive
3,Cc1cc(C)c(S(=O)(=O)O)cc1N=Nc1cc(S(=O)(=O)O)c2ccccc2c1O,54.5 µM (active)
4,CC(=O)Nc1ccc(/C=N/NC(N)=S)cc1,inactive
5,CC(C)(C)c1cc(O)c(C(C)(C)C)cc1O,48.6 µM (active)
6,O=S1(=O)N=C(O)c2ccccc21,inactive
7,Cn1c(NCCN(CCO)CCCc2ccc([N+](=O)[O-])cc2)cc(=O)n(C)c1=O,inactive
8,Cc1ccccn1,inactive
9,C=Cc1c(C)c2cc3[nH]c(cc4nc(cc5nc(cc1[nH]2)C(C)=C5CCC(=O)O)C(CCC(=O)O)=C4C)c(C)c3C=C,23.7 µM (active)
10,CC1=CCC(C(C)C)C=C1 (stereo not given),inactive
11,NC(=S)N/N=C/c1cccnc1,inactive
12,N=C(N=C(N)N)N1CCOCC1,inactive
13,CC(=O)SCc1ccco1,inactive
14,CN(c1nccc(=O)[nH]1)C1CCN(c2nc3ccccc3n2Cc2ccc(F)cc2)CC1,inactive
15,CCCCOCCOCCOCCOCCO,inactive
16,O=C=NC1CCC(CC2CCC(N=C=O)CC2)CC1 (stereo not given),inactive
17,CN(C)C/C=C(/c1ccc(Br)cc1)c1cccnc1,inactive
18,Cc1ccc(O)c([C@H](CCN(C(C)C)C(C)C)c2ccccc2)c1,inactive
19,Cc1ccc2c(ccc3ccccc32)c1,inactive
20,COCCOCCOCCOCCOC,inactive

row,Structure (SMILES),Potency
1,CC1(C)[C@H]2CC[C@]1(C)[C@H](O)C2,inactive
2,CCN(CC)C(C)CN1c2ccccc2Sc2ccccc21 (stereo not given),inactive
3,CCN(CC)CCOc1ccc2c(c1)C(=O)c1cc(OCCN(CC)CC)ccc1-2,11.9 µM (active)
4,CCc1nn(C2CCCCC2)c2cc(C3(C#N)CCC(C(=O)O)CC3)ccc12 (stereo not given),48.6 µM (active)
5,Cc1c(Cn2ccnc2)c2ccccc2n1CCC(=O)O,inactive
6,O=C(O)Cc1cc(I)c(Oc2ccc(O)c(I)c2)c(I)c1,inactive
7,CCOC(=O)CC(=O)c1cc(F)c(Cl)nc1Cl,inactive
8,CCCCOC(O)CC (stereo not given),inactive
9,C=C(C)C(=O)OC(C)C,inactive
10,O=C(/C=C/c1ccc(O)c(O)c1)O[C@@H]1C[C@](O)(C(=O)O)C[C@@H](O)[C@H]1O,inactive
11,CC(=O)c1c(C)c([N+](=O)[O-])c(C(C)(C)C)c([N+](=O)[O-])c1C,inactive
12,CC(C)(C)c1cc(CCC(=O)OCC(COC(=O)CCc2cc(C(C)(C)C)c(O)c(C(C)(C)C)c2)(COC(=O)CCc2cc(C(C)(C)C)c(O)c(C(C)(C)C)c2)COC(=O)CCc2cc(C(C)(C)C)c(O)c(C(C)(C)C)c2)cc(C(C)(C)C)c1O,inactive
13,OC(CCN1CCCCC1)(c1ccccc1)C1CCCCC1 (stereo not given),inactive
14,Nc1ccc(C(=O)N2CC3CC(CN(Cc4ccccc4)C3)C2)cc1,inactive
15,Nc1ccc(C(=O)Nc2ccccc2N)cc1,inactive
16,CNS(=O)(=O)Cc1ccc2[nH]cc(CCN(C)C)c2c1,inactive
17,Nc1nc(N)c2nc(CNc3ccc(C(=O)N[C@@H](CCC(=O)O)C(=O)O)cc3)cnc2n1,inactive
18,CCCCCCCCC(CO)CCCCCC (stereo not given),inactive
19,CCOC(=O)CC(C)C,inactive
20,C1=Cc2ccccc2C1,inactive
